Results as given in the supplement of paper PMC6555819.

System: VDR:RXRa (NR concentration 270 nM, RXRa partner concentration 90 nM)
Assay: PBM binding z-score (relative to random genomic background probes); higher = stronger binding; sequences stand for … in GC…GCGATTGACAGCGTAGAATGAAGG
Protocol: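 Protein-binding microarray (Agilent 4x180K custom design, double-stranded 60-nt probes: 5' GC cap, 34-nt variable region, 24-nt constant primer region; full probe sequence given). Purified or IVT nuclear receptor:RXRα heterodimers (3:1 NR:RXRα, mostly 270:90 nM) or homodimers were incubated for 1 h in PBS with 2% milk and no ligand, then detected with Alexa488 antibodies. Fluorescence from o1-orientation probes (~5 replicates averaged) was converted to z-scores against 500 random hg19 background probes. Variable regions are seed direct-repeat (DR0–DR5) sites, all their single-nucleotide variants and half-site ablations.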

Sequence | PBM binding z-score
TAACCTAGGTCATTGGGCCAGTATAGTACGCATC | 2.89
TCTGCTAGGTCAACGATGGTCAGCCAATCTGCTA | 1.66
AGAATGAGGTAACCAAAGATCAGGGAAACGCTTG | -0.129
TCTAGCAGTCCAGAGGGTCACTCAAGAGGTACGG | 1.69
CCTTACGGGTCAAGGTTATAGTACGGGTGGTACG | 3.62
TCTTGTTGGTCACGGAGGTCACACACGACGGGTA | 6.07
CGTCAAAGTTCATCTAAGGTAACGTAAAGCACGC | 5.24
ATCTCTAGGTAACAGTTCAGTGAATCCCGAGGAT | 0.208
GATACAGGGTCAGCTAGAGCCCAGAGTATGGAAA | 2.26
CAAATTAGGTCAAGAGGTCAAAGTCCGCTTCCCG | 6.35
AGATGTAGGTTAAGGGTCATTCAGGTTGGTTCGC | 5.59
TCTGACAGGTGAAGGTAACTCAGGTACGCAGTCG | 0.667
TCTCGGAGGACACGAAAGGTAAGAGCTCGACATC | 0.0922
TAGCCTAGGTCATTGGGCCGGTATAGTACGCATC | 2.11
GGAACGAGGGCATTCGACTTGATAGCATGGCGAT | 1.35
CCTATTAGTTGACCATAAGGGCAGCCGAAGCTCG | 0.304
TAGCCTAGGTCATTGAGCCAGTATAGTACGCATC | 2.1
TCTTGTAGATCAAGCAGGTTAAGAAGGCCTGAGT | 0.55
CATCCAAGGTCAATGCTAGGTCAGTGAAAGCATT | 4.82
ACTAGCAAGCCAAGTTTGGGTCACTCAAACAAAG | 0.188

Sequence | PBM binding z-score
CCGACTGTGGCAAAGGTTACCATACTCAGTACGA | 1.03
TAGCCTAGGTCAGATCGGGCCGGTATACGCTATA | 0.236
AGAATGAGGTTATTAGGATCAGGGAATTGCGGTC | 2.7
TCTTGTACATCAAGCAGGTTAAGAAAGCCTGAGT | 0.528
TCTTGTAGATCAGCAGGTTTAGAAAGCTGGCCAA | 0.532
CCTACCAGGCCAATCTGGGTCACTCAAGGCTTGA | 0.999
AGTCAAAGTTCACTAGGTAACGTATGATTCAGCT | 3.93
CCTACTGGGCCAAAATGGTCATTGATGCCGATAA | -0.0666
TCTGGTTGGTCAAAGGTCACACACTCGAAATGCG | 5.33
TAGCCTAGGTCATGCAGGGGCCAGTATAGAAAGC | 2.7
TAGTCTAGGTCAGATCGGGCCAGTATACGCTATA | 0.995
CCTCGGAGGACAGAAGGTCCGAGCTGTCCGCTTT | -0.656
CTCGAAAGGCCGTGCTCAGGTGAGTATACCAAAC | -0.528
TCTAGTTGCTCAAAGGTCACACACTCGAAATGCG | 4.77
CCTAGCTGGCCAGGGTCACTCAAGCATTTCGCTT | 2.36
AGAATGAGGTTATTAAGATCACGGAATTGCGGTC | 3.68
CTCGAAAGGTCGTGCCCAGGTGAGTATACCAAAC | 3.33
CGATCTAGGTCAAGGACAGTGAATCTCCGCACGC | 0.643
GCTAGCAGGCCACTTGGGTCACTCAATGACGGGC | 0.83
AGAATGAGGTTAAGATCAGGTAAACAGAATACAT | 1.49
